High-throughput results: PubChem BioAssay, National Center for Advancing Translational Sciences (NCATS)
An excerpt weighted towards active compounds, which were near 19% of everything screened.
TDP1 cell CPT = growth inhibition of DT40 Tdp1-/-;hTDP1 cells with camptothecin (screen for TDP1 inhibitors) | Potency, µM (doses to about 46.2 µM), inactives show at the highest dose activity change, negative = growth inhibition, actives largely listed as inhibitors | actives 12% (n = 420,000) | chicken DT40 Tdp1-/-;hTDP1 cells + 20 nM CPT, ATP luminescence, 48 h | AID 686979; further: potency means the concentration at half of the fitted maximal effect; on the % scale 0 is the no-effect control and ±100 the full control effect; nearly all actives have a fitted effect of over 55% in size
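Chicken DT40 Tdp1-/- cells stably complemented with human TDP1 were seeded at 400 cells/well in medium containing 20 nM camptothecin, exposed to pin-transferred compounds, and grown at 37 °C for at least 48 hr. Viability was read as ATP luminescence.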
IL-1B inflam inh = inflammasome signaling inhibition, IL-1 beta readout. THP-1 LPS/ATP IL-1B secretion, AlphaLISA, 16 h; stronger effect = lower value. actives 4.7% (n = 360,000). activity change, % at 57.5 µM; in the data active means activity change below about -50%; inconclusive means mostly about -30% to -49%; further: on the % scale 0 is the no-effect control and ±100 the full control effect
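THP-1 cells pretreated 1 hr with compounds (up to 57.5 uM final), then stimulated with LPS (250 ng/mL final) plus ATP (1.25 mM final); secreted IL-1B measured by AlphaLISA after 16 hr, decreased signal indicating inhibition.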
TDP1 cell noCPT = qHTS for Inhibitors of human tyrosyl-DNA phosphodiesterase 1 (TDP1): qHTS in cells in absence of CPT; actives 15% (n = 420,000); AID 686978, 2013; DT40 Tdp1-/- hTDP1 cells, no CPT, ATP luminescence, 48 h; Potency, µM (titrated, usually from 46.2 µM), inactives show at the highest dose activity change, negative = growth inhibition, usual class: inhibitors; further: potency means the concentration at half of the fitted maximal effect; on the % scale 0 is the no-effect control and ±100 the full control effect; nearly all actives have a fitted effect of over 55% in size
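Chicken DT40 Tdp1-/- cells stably complemented with human TDP1 were seeded at 400 cells/well with DMSO in place of 20 nM camptothecin. After compound pinning, cells grew at least 48 hr at 37 °C; viability read by CellTiter-Glo luminescence.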
HepG2 viability = counter-screen for TGF-b inhibitors: cytotoxicity in HepG2 cells; HepG2 CAGA-GFP viability, ATP luminescence, 18 h; Potency, µM (highest dose often 46.1 µM), without a hit: top-dose activity change, negative = cytotoxicity, usual class: cytotoxic; actives 0.76% (n = 410,000); AID 588856; further: potency means the concentration at half of the fitted maximal effect
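HepG2 CAGA-GFP cells (1000/well, DMEM with 1% FBS) received compound, then TGF-beta at 500 pg/mL final, and were incubated 18 hours at 37 degrees C. Viability was read by CellTiter-Glo luminescence. Media-only wells were set as complete cell-killing and DMSO as no toxicity.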
TDP1 block = blocks human tyrosyl-DNA phosphodiesterase 1 | recombinant TDP1, AlphaScreen DNA substrate cleavage | Potency, µM (top dose mostly 130 µM), for the others: top-dose activity change, negative = inhibition, actives largely listed as inhibitors | actives 0.28% (n = 350,000); further: potency means the concentration at half of the fitted maximal effect; on the % scale 0 is the no-effect control and ±100 the full control effect; nearly all actives have a fitted effect of over 40% in size
Target sequence (Q9NUW8 whole entry, looked up): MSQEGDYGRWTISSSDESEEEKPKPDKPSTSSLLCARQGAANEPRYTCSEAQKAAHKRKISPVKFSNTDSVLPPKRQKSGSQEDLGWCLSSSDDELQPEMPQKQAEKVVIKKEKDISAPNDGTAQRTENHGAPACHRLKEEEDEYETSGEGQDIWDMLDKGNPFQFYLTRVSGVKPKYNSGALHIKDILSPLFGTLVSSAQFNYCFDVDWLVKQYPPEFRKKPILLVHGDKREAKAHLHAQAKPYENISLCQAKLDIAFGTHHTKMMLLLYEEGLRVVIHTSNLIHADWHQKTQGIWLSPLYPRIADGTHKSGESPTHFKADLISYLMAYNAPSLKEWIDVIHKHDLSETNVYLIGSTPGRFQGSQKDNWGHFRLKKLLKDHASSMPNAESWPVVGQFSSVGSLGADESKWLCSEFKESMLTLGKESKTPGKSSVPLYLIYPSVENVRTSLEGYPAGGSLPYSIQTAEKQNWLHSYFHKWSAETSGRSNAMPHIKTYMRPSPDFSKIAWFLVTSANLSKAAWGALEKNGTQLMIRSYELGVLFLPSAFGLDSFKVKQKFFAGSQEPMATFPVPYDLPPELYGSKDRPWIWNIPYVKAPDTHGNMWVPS
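Signal: AlphaScreen proximity between streptavidin donor and anti-FITC acceptor beads on intact substrate. Reaction: Tdp1 1 nM, substrate 15 nM final, 5 min RT after 15 min compound preincubation.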
TGFb inhibitor = TGF-b pathway inhibition; actives 1.2% (n = 410,000); Potency, µM (series often up to 46.1 µM), for the others: at the highest dose activity, negative = inhibition, most hits filed as inhibitors; HepG2 CAGA-GFP TGF-b/SMAD3 reporter, GFP fluorescence, 18 h; TGF-beta stimulated, 500 pg/mL final; AID 588855; further: potency means the concentration at half of the fitted maximal effect; on the % scale 0 is the no-effect control and ±100 the full control effect; nearly all actives have a fitted effect of over 65% in size
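First, reporter cells (HEPG2 CAGA-GFP) rested 2 h at 37 degrees C. Next, compounds were pinned in and TGF-beta added to 500 pg/mL final. After 18 h, GFP was imaged per cell and summed per well.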
The depositor's hits bear a star; ? = inconclusive; / = no result shown; [ ] = remark or other dose. Unless noted, the call rests on the fitted dose curve; in most records, active means well fitted curve in the direction sought with a large enough effect; inconclusive means small, poorly fitted or top-dose-only effect, or another doubt; inactive means no such curve, though single readings can be large; an effect the other way counts as inactive or inconclusive.

SMILES	TDP1 cell CPT	IL-1B inflam inh	TDP1 cell noCPT	HepG2 viability	TDP1 block	TGFb inhibitor
Cc1ccc(NC(=O)COC(=O)Cc2ccc(Br)cc2)cc1S(=O)(=O)N1CCOCC1	-1%	-8	-12%	-5%	1%	7%
CC(C)C[C@@H](CN1CCC[C@@H]1CN1C(=S)NC[C@@H]1Cc1ccc(O)cc1)N1C[C@H](Cc2ccc(O)cc2)N(CCc2ccccc2)C1=S	?	-59*	21µM*	-65%	/	13µM*
O=C(NCC(c1ccc2c(c1)OCO2)N1CCN(c2ccccc2)CC1)c1ccccc1F (stereo not given)	7.3µM*	/	12µM*	2%	7%	-2%
CCOc1ccccc1CNC(=O)c1ccc(N2Cc3ccccc3Oc3ncccc32)s1	?	/	15µM*	-24%	5%	?
CC(C)c1ccc(NS(=O)(=O)c2ccc(Cl)nc2)cc1	-20%	-4	-29%	-30%	6%	-21%
COc1ccccc1Nc1nc(NCC(C)C)nc(N)c1[N+](=O)[O-]	?	4	26µM*	-52%	3%	0%
O=C(Cc1cccc(NC(=O)C2CCCN(C(=O)C3CCC3)C2)c1)Nc1cccc(C(=O)N2CCOCC2)c1 (stereo not given)	-19%	-4	-25%	4%	/	4%
Cc1ccc2c(C)c(C(=O)N3CCCCC3CO)oc2c1C (stereo not given)	18µM*	-1	13µM*	-19%	4%	7%
CCOC(=O)/C=C/C(=O)Nc1cc(S(=O)(=O)Nc2ccc(OC)cc2)ccc1N1CCOCC1	5.8µM*	-107*	5.2µM*	-28%	3%[0.505 µM]	-34%
Cc1c(CCC(=O)NCCc2ccc(Cl)cc2)c(=O)oc2c(C)c(O)ccc12	?	/	-20%	-2%	0%	2%
CCOC(=O)N1CCc2c(sc(NCc3sccc3C)c2C(=O)Nc2ccccc2OCC)C1	?	/	23µM*	-34%	9%	?
CN(C)S(=O)(=O)c1ccc(C(=O)Nc2c(C(=O)Nc3ccc(F)cc3)oc3ccccc23)cc1	-12%	/	?	-1%	4%	12%
CC1(C)C2CCC(C2)C1(C)NC(=O)CNC1CCCCC1 (stereo not given)	?	?	10µM*	-7%	-3%	-10%
O=C(Cc1ccc(Cl)cc1Cl)Nc1ccncc1	12µM*	-3	?	-20%	4%	?
CC(C)Cc1ccc(C(C)C(N)=Nc2ccc(O)cc2)cc1 (stereo not given)	26µM*	/	16µM*	16µM*	/	?
Cc1ccc2nc(SCC(=O)Nc3cccc(Cl)c3)nc(=O)n2c1	?	-21	-29%	2%	/	-7%
COc1ccc(-n2c(SCc3ccc([N+](=O)[O-])cc3)nnc2-c2ccc(C)cc2)cc1	?	-50*	?	-12%	-3%	-1%
CCOc1ccc2nc(N(Cc3cccnc3)C(=O)c3ccco3)sc2c1	-8%	/	-13%	-10%	-5%	1%
Cc1sc2nc(CSCC(=O)NC(C)(C)C)[nH]c(=O)c2c1C	-23%	24	-11%	-3%	-1%	0%
Cc1ccc(C2CC(C(F)F)n3ncc(C(=O)Nc4c(C)nn(Cc5c(F)cccc5Cl)c4C)c3N2)cc1 (stereo not given)	?	-22	18µM*	7%	12%[56.1 µM]	?
CCc1nc(N2CCN(S(=O)(=O)c3ccc(Br)cc3)CC2)c2c(C)c(C)sc2n1	?	-9	23µM*	-11%	/	?
CCc1ccc2cccc3c2c1N=CN3C	-3%	6	-14%	-4%	/	10%
O=C(Nc1ccc2c(c1)OCO2)c1cc(C2CCCCN2C(=O)c2ccc(Cl)cc2)on1 (stereo not given)	21µM*	-1	21µM*	-20%	/	?
O=C(Nc1nc(-c2ccc(S(=O)(=O)N3CCCC3)cc2)cs1)C1COc2ccccc2O1 (stereo not given)	9.2µM*	-29	7.3µM*	-9%	6%	7%
CCN(CC(=O)Nc1cccc(S(=O)(=O)N(C)c2ccccc2)c1)Cc1ccccc1	18µM*	5	?	-13%	0%	-2%
SMILES	TDP1 cell CPT	IL-1B inflam inh	TDP1 cell noCPT	HepG2 viability	TDP1 block	TGFb inhibitor
Brc1cccc(/C=N/Nc2nn[nH]n2)c1	-17%	-11	-25%	2%	-3%	2%
Cc1nc(-c2ccc(F)cc2)c(CC(=O)N(C)CC(=O)Nc2ccc(Cl)c(C(F)(F)F)c2)s1	?	-20	?	-82%	/	18µM*
O=S(=O)(c1cccc(-c2nc3ccccc3s2)c1)N1CCOCC1	?	-10	-18%	-19%	6%	27%
COC[C@H]1CCCN1[C@H]1CS(=O)(=O)N[C@@H]1COCc1ccccc1	2%	-12	1%	4%	/	-13%
O=C(CSc1nc2ccccc2nc1Cc1ccc(F)cc1)Nc1ccc2c(c1)OCO2	?	/	?	-6%	3%	-1%
Cc1cnc(CN2CCc3c([nH]c4ccccc34)C2CC(C)C)[nH]1 (stereo not given)	?	?	?	-16%	0%	-23%
COc1ccc(-c2nc3ccccc3s2)cc1	-17%	34	-26%	-39%	-8%	2%
Cc1noc(C)c1-c1nnc(-c2ccc(C(F)(F)F)cc2)o1	8%	25	-3%	15%	4%	11%
Cc1cccc(NC(=O)C2C(c3ccccc3)C2(Cl)Cl)c1 (stereo not given)	?	0	13µM*	-31%	-4%	?
CN(C)CCCNc1nc2cc(-c3ccccc3CO)sc2c(=O)n1C	-16%	0	-2%	-4%	/	0%
c1csc(-c2nc3nc4ccccc4nc3n2Cc2ccc3c(c2)OCO3)c1	18µM*	?	?	0%	2%	-9%
CCOC(=O)c1cccc(NC(=O)CCc2c(C)nc3cc(-c4ccc(Cl)cc4)nn3c2C)c1	21µM*	/	16µM*	4%	9%	-8%
CC1(C(=O)NCc2cccs2)Cc2c(-c3cccc(C(F)(F)F)c3)ccnc2O1 (stereo not given)	3.3µM*	62	2.9µM*	-15%	/	?
N#C/C(=C(/O)C(Cl)c1ccccc1)c1nc2ccccc2s1 (stereo not given)	6.5µM*	-5	13µM*	-28%	5%	0%
CCC1CN(C(=O)Nc2cccc3c2CCCC3)c2ccccc2O1 (stereo not given)	?	/	16µM*	-40%	4%	?
